Screening data from PubChem BioAssay.
Rows were chosen to be rich in hits. Some 2.2% of all compounds tested hit in one or more screens of this group.
PfHsp90 set2: reduces growth (ATP signal) of yeast expressing P. falciparum Hsp90; 310,000 compounds, 0.32% hits; AID 504621; inhibition, % at 9.4 µM; S. cerevisiae expressing PfHsp90, BacTiter-Glo ATP, 48 h; yeast lacking PDR1 and PDR3 efflux regulators;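 active means every replicate shows inhibition above about 80%, whatever the replicate mean, limit read from the data; inconclusive means mean inhibition reaches the set limit but some replicate falls short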;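 further: 0% = DMSO neutral controls and 100% = 20 µM radicicol positive controls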
Beta cell apopt: blocks beta cell apoptosis | 300,000 compounds, 0.8% hits | protection from apoptosis, % (concentration not given with the values) | AID 435005 | INS-1E cytokine-induced death, ATP luminescence, 48 h; percent of positive-control rescue, neutral wells zero;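 active means Every replicate reaches about 75%, or at least half do and their mean reaches it too, limit read from the data; inconclusive means At least half of replicates reach the limit but their mean does not; inactive means Under half of replicates reach the limit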;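 further: 0% = cytokine-treated negative control wells and 100% = positive control rescue; higher means more ATP so stronger rescue from cytokine killing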
CSC inhib: blocks cancer stem cells; inhibition, % at 7.5 µM; cancer stem cell-like cells viability, luminescence; AID 2717; 300,000 compounds, 1.1% hits; in the data active means inhibition above about 75%; inconclusive means no clear call, values can overlap the other calls; tested in HMLE shEcad cells
Shn3 3UTR inh: Schnurri-3 reporter inhibition in Clone20 osteoblasts; Clone20 osteoblast Shn3 3'UTR firefly luciferase, 24 h; inhibition, % at 12.5 µM; 360,000 compounds, 0.52% hits; AID 588674;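 active means mean inhibition of at least 75% with every replicate also reaching 75%; inconclusive means mean inhibition at least 75% but some replicate below; inactive means mean inhibition below 75%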;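 further: 0% = median of neutral control wells and 100% = pilot-screen positive control compound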
Calb FLC: C. albicans growth modulation with fluconazole; AID 1979; 300,000 compounds, 0.57% hits; growth inhibition, % (test concentration not listed); C. albicans CaCi-2 (fluconazole-resistant clinical isolate) + fluconazole, Alamar Blue growth, 48 h;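 active means growth inhibition above about 58% in most replicates, limit read from the data, passing the limit was not always enough; inconclusive means exactly half the replicates above a set limit; inactive means most replicates below a set limit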;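 further: all wells also contain fluconazole at 8 µg/ml as a sub-toxic cotreatment; 0% = median of DMSO wells and 100% = median of geldanamycin control wells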
* marks the source's active call; other numbers are inactive results.

For CN(c1ccccc1)S(=O)(=O)c1cccc(NC(=O)CCN2C(=O)C3CCCCC3C2=O)c1 (configuration not stated) the results were PfHsp90 set2 3.3, Beta cell apopt -6.1, CSC inhib 5.6, Shn3 3UTR inh 4.5 and Calb FLC 2.5.
For CC1(c2ccc3ccccc3c2)NC(=O)N(CC(=O)N2CCN(Cc3ccc(C#N)cc3)CC2)C1=O (configuration not stated) the results were Shn3 3UTR inh 87.6*.
For COc1ccc(CN2CCNC(=O)C2CC(=O)N(C)C2CCOCC2)c(F)c1 (configuration not stated) the results were PfHsp90 set2 14.4, Beta cell apopt -2.0, CSC inhib -5.0, Shn3 3UTR inh -7.7 and Calb FLC -20.8.
Screening O=C(N/N=C/c1cc([N+](=O)[O-])ccc1O)c1cc(-c2ccccc2)nc2ccccc12 returned PfHsp90 set2 -19.7, Beta cell apopt 116.6*, CSC inhib 39.0, Shn3 3UTR inh 87.5* and Calb FLC -14.3.
Screening Cc1ccc(-n2nnnc2SCC(=O)c2cc(C)n(-c3cc(C)on3)c2C)c(C)c1 returned PfHsp90 set2 -0.3, Beta cell apopt -5.9, CSC inhib 140.4*, Shn3 3UTR inh 4.5 and Calb FLC 0.1.
Screening CC(=O)Nc1cccc(NC(=O)C2CCCN2C(=O)Nc2ccccc2C)c1 (configuration not stated) returned PfHsp90 set2 24.0, Beta cell apopt -14.4, CSC inhib -10.5, Shn3 3UTR inh 17.3 and Calb FLC 15.0.
Screening COc1ccccc1-c1cc(C(=O)N/N=C/c2sccc2C)c2ccccc2n1 returned PfHsp90 set2 7.1, Beta cell apopt 17.7, CSC inhib -17.2, Shn3 3UTR inh 27.1 and Calb FLC 0.4.
`S=C(Sc1ccc(Cl)cc1)Sc1ccc(Cl)cc1` gave Beta cell apopt -3.0, CSC inhib 76.5* and Calb FLC -26.0.
For O=C(Nc1nc(-c2ccccn2)cs1)c1cc2ccccc2o1 the results were PfHsp90 set2 104.9*, Beta cell apopt 2.4, CSC inhib 46.6, Shn3 3UTR inh -13.3 and Calb FLC 98.6*.
For Cc1cccc(OCC(=O)Nc2ccccc2N2CCCC2)c1C the results were Beta cell apopt -3.1, CSC inhib 79.9*, Shn3 3UTR inh 1.1 and Calb FLC -0.4.
CSCCC(NC(=O)COc1ccccc1)C(=O)N(C)Cc1ccc(SC)cc1 (configuration not stated) was read as PfHsp90 set2 -11.8, Beta cell apopt -2.6 and Shn3 3UTR inh 3.9.
Screening CCn1c(O)c(C2=c3ccccc3=NC2=O)c2cc(Br)ccc21 returned Beta cell apopt -11.2, CSC inhib 22.8 and Calb FLC -0.3.
For CNC(=O)C1Cc2c(-c3ccccc3Oc3ccccc3)ccnc2O1 (configuration not stated) the results were Shn3 3UTR inh -8.7.
`O=c1[nH]c(=O)n(Cc2ccco2)c2c1C(C(F)(F)F)(C(F)(F)F)N=C(c1ccc(F)cc1)N2` gave PfHsp90 set2 -0.2, Beta cell apopt 102.2*, CSC inhib 30.9, Shn3 3UTR inh 13.1 and Calb FLC -15.7.
`Cc1nc2c(=O)n(C)c(=O)n(C)c2nc1Cl` gave PfHsp90 set2 17.6, Beta cell apopt -9.2, CSC inhib 44.2, Shn3 3UTR inh 96.8* and Calb FLC -1.8.
For CC1CCN(C2CC(=O)N(c3ccccc3)C2=O)CC1 (configuration not stated) the results were PfHsp90 set2 14.8, Beta cell apopt -11.0, CSC inhib -10.6, Shn3 3UTR inh -25.1 and Calb FLC -19.2.
For Cc1c(Cl)cccc1N=Cc1ccc([N+](=O)[O-])s1 the results were PfHsp90 set2 112.2*, Beta cell apopt -7.1, CSC inhib 28.2, Shn3 3UTR inh 69.1 and Calb FLC 19.6.
CCOC(=O)[C@@H]1[C@H]2COc3ccccc3[C@@H]2N2C(=O)N(c3ccc(OC)cc3)C(=O)[C@@]12C was read as PfHsp90 set2 12.5, Beta cell apopt -7.0, CSC inhib -19.8, Shn3 3UTR inh -4.6 and Calb FLC -0.9.
`Cn1nc(C(F)(F)F)c(-c2ccc(Br)cc2)c1NC(=O)Nc1ccc(F)cc1F` gave PfHsp90 set2 7.4, Beta cell apopt 31.6, CSC inhib 61.8 and Calb FLC -2.7.
For CC(Oc1cccc(Cl)c1)C(=O)N1CCCN(C)CC1 (configuration not stated) the results were PfHsp90 set2 6.6, Beta cell apopt 1.3, CSC inhib -4.5, Shn3 3UTR inh -17.4 and Calb FLC -9.2.
CCC(=O)N1CCN(c2nc3ccccc3s2)CC1 was read as PfHsp90 set2 -23.0, CSC inhib -14.4, Shn3 3UTR inh -41.7 and Calb FLC 1.7.
COc1ccc2c(c1)/C(=C\c1cccc(/C=C3/C(=O)Nc4ccc(OC)cc43)n1)C(=O)N2 was read as PfHsp90 set2 -3.6 and Shn3 3UTR inh 95.8*.
For O=C(CN1CCN(c2ccc(F)cc2)CC1)c1ccc(O)cc1O the results were PfHsp90 set2 -10.0, Beta cell apopt -1.0, CSC inhib -7.2, Shn3 3UTR inh -10.6 and Calb FLC -1.9.
For O=C(c1cc2sccc2n1Cc1ccccc1)N1CCN(c2nc3ccccc3s2)CC1 the results were PfHsp90 set2 10.2, Beta cell apopt 99.5*, CSC inhib 7.4, Shn3 3UTR inh inconclusive and Calb FLC 1.0.
`Cc1cccc(CSc2nc3ccccc3c(=O)n2C)c1` gave PfHsp90 set2 -7.1, Beta cell apopt 44.7 and Shn3 3UTR inh 69.5.
CCOc1cccc(-c2c(C(=O)N/N=C(\C)c3ccccn3)nnn2-c2nonc2N)c1 was read as PfHsp90 set2 3.5, CSC inhib -11.7, Shn3 3UTR inh 93.9* and Calb FLC 82.0*.
NNC(=S)Nc1cccc(Cl)c1 was read as PfHsp90 set2 -17.0, Beta cell apopt -0.4, CSC inhib -13.6, Shn3 3UTR inh -9.8 and Calb FLC 92.1*.
`COc1cccc2sc(=NC(=O)CS(=O)(=O)c3ccc(Cl)cc3)n(C)c12` gave CSC inhib -8.3, Shn3 3UTR inh 88.2* and Calb FLC 99.1*.
`COC(=O)c1ccc(-c2ccc([C@H]3[C@H]4C=CC[C@@H](C)[C@@H]4C(=O)N3Cc3ccccc3)c(F)c2)cc1` gave PfHsp90 set2 7.5, Beta cell apopt 3.0, CSC inhib -1.0, Shn3 3UTR inh 8.2 and Calb FLC 4.0.
Screening COc1ccc(NC(=O)/C(Cl)=C(/Cl)S(=O)Cc2ccccc2Cl)cn1 (configuration not stated) returned PfHsp90 set2 107.2*.
`FC(F)(F)c1ccc(-c2noc(CN3CCCN(C4CCCCC4)CC3)n2)cc1` gave PfHsp90 set2 28.6, Beta cell apopt -3.7, CSC inhib 105.9*, Shn3 3UTR inh 9.1 and Calb FLC 5.8.
For COc1ccc(C2NCCc3c2[nH]c2ccccc32)cc1CN1CCc2cc(OC)c(OC)cc2C1C (configuration not stated) the results were PfHsp90 set2 -8.9, Shn3 3UTR inh 8.2 and Calb FLC -9.3.
For CNC[C@H](CC1CCCCC1)NC[C@H](CO)NCCc1cccc(C(F)(F)F)c1 the results were PfHsp90 set2 -4.6, Beta cell apopt 35.8, CSC inhib 132.1*, Shn3 3UTR inh 0.5 and Calb FLC -36.2.
